Hits are enriched below; roughly 19% of the tested compounds scored in any of these assays.
TDP1 cell noCPT: qHTS for Inhibitors of human tyrosyl-DNA phosphodiesterase 1 (TDP1): qHTS in cells in absence of CPT; DT40 Tdp1-/- hTDP1 cells, no CPT, ATP luminescence, 48 h; Potency, µM (top dose mostly 46.2 µM), inactives show at the highest dose activity change, negative = growth inhibition, usual class: inhibitors; 15% of 420,000 active; AID 686978, 2013; also: potency is read from the fitted curve at half-maximal effect; nearly all actives have a fitted effect of over 55% in size
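Seeded 400 DT40-hTDP1 cells/well (vehicle DMSO, no 20 nM CPT); pinned compounds; ≥48 hr at 37 °C; CellTiter-Glo luminescence as viability measure.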
IL-1B inflam inh: qHTS for Inhibitors of Inflammasome Signaling: IL-1-beta AlphaLISA Primary Screen. THP-1 LPS/ATP IL-1B secretion, AlphaLISA, 16 h; stronger effect = lower value. activity change, % at 57.5 µM. 4.7% of 360,000 active; in the data active = activity change below about -50%; inconclusive = mostly about -30% to -49%
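Secreted IL-1B measured by AlphaLISA bead assay after 16 h compound exposure of THP-1 cells; compounds (final up to 57.5 uM) added 1 h before LPS (250 ng/mL) and ATP (1.25 mM) stimulation; lower signal means less secretion.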
HT1080-NT tox: qHTS for induction of synthetic lethality in tumor cells producing 2HG: qHTS for the HT-1080-NT fibrosarcoma cell line; HT-1080-NT fibrosarcoma viability, CellTiter-Glo ATP luminescence, 48 h; Potency, µM (highest dose often 46.1 µM), inactives show at the top dose activity, negative = less viability, most hits filed as cytotoxic; 1.6% of 360,000 active;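 also: NT is the 2HG producing partner of a matched IDH1 knockdown line; potency is read from the fitted curve at half-maximal effect; 0% = DMSO-treated cells and -100% = media-only wells without cells; nearly all actives have a fitted effect of over 55% in size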
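Viability of the 2HG-overproducing fibrosarcoma line after 48 hours of compound exposure at 37 degrees C was determined by luminescence with CellTiter-Glo, and concentration-effect curves were then fitted and categorized.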
TDP1 cell CPT: qHTS for Inhibitors of human tyrosyl-DNA phosphodiesterase 1 (TDP1): qHTS in cells in presence of CPT. chicken DT40 Tdp1-/-;hTDP1 cells + 20 nM CPT, ATP luminescence, 48 h. Potency, µM (top dose mostly 46.2 µM), without a hit: at the highest dose activity change, negative = growth inhibition, usual class: inhibitors. 12% of 420,000 active. AID 686979, 2013; also: potency is read from the fitted curve at half-maximal effect; nearly all actives have a fitted effect of over 55% in size
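Chicken DT40 Tdp1-/- cells complemented with human TDP1, 400 cells/well, exposed to compounds plus 20 nM camptothecin for at least 48 h at 37 C; viability read as ATP content by CellTiter-Glo luminescence.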
uPA surface inh: qHTS for Inhibitors of Cell Surface uPA Generation | Potency, µM (series often up to 38.3 µM), without a hit: top-dose activity change, negative = inhibition, usual class: inhibitors | cell surface uPA generation assay, qHTS | 0.31% of 330,000 active | AID 540303, 2011; active = well fitted inhibition curve with a large enough effect; inconclusive = small, poorly fitted or top-dose-only effect; inactive = no such curve, though single readings can be large or run the other way; tested in mouse RAW 264.7 cells; also: potency is read from the fitted curve at half-maximal effect; nearly all actives have a fitted effect of over 55% in size
HT1080 IDH1KD tx: qHTS for induction of synthetic lethality in tumor cells producing 2HG: qHTS for the HT-1080-IDH1KD cell line. Potency, µM (doses to about 46.1 µM), without a hit: at the top dose activity, negative = toxicity, hits mostly cytotoxic. HT-1080 IDH1 knockdown viability, ATP luminescence, 48 h. AID 686971, 2013. 2% of 360,000 active;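 also: potency is read from the fitted curve at half-maximal effect; 0% = DMSO wells and -100% = cell-free medium wells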
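Viability of IDH1-knockdown HT-1080 fibrosarcoma cells was assessed by CellTiter-Glo after 48 h at 37 °C with titrated compound; concentration-effect curves were classified by fit quality and response size.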
* marks the source's active call; other numbers are inactive results; [ ] = dose if it differs, or a comment. Unless noted, calls follow the shape of the dose curve; as a rule, active = well fitted curve in the direction sought with a large enough effect; inconclusive = small, poorly fitted or top-dose-only effect, or another doubt; inactive = no such curve, though single readings can be large; an effect the other way counts as inactive or inconclusive. Unless noted, % is scaled to controls: 0 for no effect and ±100 for the full control effect.

For CCN(C(=O)c1cc2c(s1)-c1ccccc1OC2)c1cc(Cl)ccc1OC the results were TDP1 cell noCPT 10.3µM* and TDP1 cell CPT 20.6µM*.
`O=C(c1cccc(F)c1F)N1CCOc2ccc(CN3CCC(Oc4cccnc4)CC3)cc2C1` gave TDP1 cell noCPT inconclusive and TDP1 cell CPT -13.5%[9.04 µM].
Screening Cc1oc2ncn(CC(C)C)c(=O)c2c1C(=O)NCc1cccc(Cl)c1 returned TDP1 cell noCPT 16.4µM* and TDP1 cell CPT 16.4µM*.
`CC(C)CCNc1ncnc2c1nnn2Cc1ccccc1Cl` gave TDP1 cell noCPT -12.1%, IL-1B inflam inh -11.3, HT1080-NT tox 3.3%, TDP1 cell CPT -14.8%, uPA surface inh -3.6% and HT1080 IDH1KD tx 3.4%.
Screening COc1ccc(CCNC(=O)c2ccc(CS(=O)(=O)c3ccc(Cl)cc3)o2)cc1OC returned TDP1 cell noCPT 16.4µM*, IL-1B inflam inh inconclusive, HT1080-NT tox -7.2%, TDP1 cell CPT 23.1µM* and HT1080 IDH1KD tx -28.6%.
CCCS(=O)(=O)NC(=O)C1(C)CCCN(C(=O)c2ccccc2OC(F)(F)F)C1 (stereo not drawn) was read as TDP1 cell noCPT 0.2%, IL-1B inflam inh 33.5, HT1080-NT tox 20.1%, TDP1 cell CPT -1.9% and HT1080 IDH1KD tx 0.0%.
Screening CCC(=O)N1CCN(c2ccc(NC(=O)c3ccc(N4CCOCC4)c([N+](=O)[O-])c3)cc2)CC1 returned TDP1 cell noCPT inconclusive, IL-1B inflam inh inactive, HT1080-NT tox 10.8%, TDP1 cell CPT inconclusive, uPA surface inh 0.7% and HT1080 IDH1KD tx 0.6%.
For O=C(NCc1ccccc1)c1[nH]c(C(F)(F)F)nc1-c1ccccc1 the results were TDP1 cell noCPT -11.3%, IL-1B inflam inh 5.7, HT1080-NT tox -0.3%, TDP1 cell CPT -7.7% and HT1080 IDH1KD tx 0.1%.
`COc1ccccc1N1CCN(CC(=O)Nc2nc(C)c(C(=O)N(C)C)s2)CC1` gave TDP1 cell noCPT -16.0%, IL-1B inflam inh 17.5, HT1080-NT tox -0.7%, TDP1 cell CPT 10.0%, uPA surface inh 14.4% and HT1080 IDH1KD tx -0.4%.
C#CCNC(=O)C[C@@H]1C[C@@]2(C(=O)OC)CC(C)(C)CC=C2N(CCCCCCCC)C1=O was read as TDP1 cell noCPT 16.4µM*, IL-1B inflam inh -14.7, HT1080-NT tox inconclusive, TDP1 cell CPT inconclusive and HT1080 IDH1KD tx inconclusive.
`O=S(=O)(c1ccc(N2CCCC2)nc1)N1CCCC1` gave TDP1 cell noCPT -11.3%, IL-1B inflam inh 22.2, HT1080-NT tox 4.1%, TDP1 cell CPT -6.3%, uPA surface inh 6.9% and HT1080 IDH1KD tx 7.5%.
Screening COc1ccc(NC(=O)CSc2c(C(C)C)cnc3c2c(=O)n(C)c(=O)n3C)c(OC)c1 returned TDP1 cell noCPT 23.1µM* and TDP1 cell CPT 23.1µM*.
C/C=C(/C)C(=O)O[C@@H]1c2c(ccc3ccc(=O)oc23)O[C@@H]1C(C)(C)OC(=O)/C(C)=C\C was read as TDP1 cell noCPT 16.4µM*, IL-1B inflam inh -11.3, HT1080-NT tox inconclusive, TDP1 cell CPT inconclusive, uPA surface inh inconclusive and HT1080 IDH1KD tx inconclusive.
NC1=NC[C@H](Cc2ccc(O)cc2)N1CCCCC1CCCCC1 was read as TDP1 cell noCPT 2.59µM*, IL-1B inflam inh -58.2*, HT1080-NT tox -24.4%, TDP1 cell CPT 4.61µM*, uPA surface inh -1.4% and HT1080 IDH1KD tx -28.1%.

Compound activity (PubChem)
